Beta cell apopt: beta cell apoptosis inhibition; protection from apoptosis, % (test concentration not listed); 300,000 compounds, 0.8% hits; INS-1E cytokine-induced death, ATP luminescence, 48 h; percent of positive-control rescue, neutral wells zero;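 active = Every replicate reaches about 75%, or at least half do and their mean reaches it too, limit read from the data; inconclusive = At least half of replicates reach the limit but their mean does not; inactive = Under half of replicates reach the limit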;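 note: 0% = cytokine-treated negative control wells and 100% = positive control rescue; higher means more ATP so stronger rescue from cytokine killing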
aSyn 5UTR inh: MLPCN primary screen, SNCA 5' untranslated region; inhibition, % (tested at 7.5 µM); AID 1813; alpha-synuclein 5'UTR reporter, inhibitor activity; 300,000 compounds, 0.82% hits; in the data active = inhibition above about 60%; inconclusive = no clear call, values can overlap the other calls;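 note: H4 neuroglioblastoma cells stably carrying SNCA 5'UTR luciferase fusion; 0% = DMSO wells and 100% = positive control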
A1 inh: inhibitors of the anti-apoptotic protein A1, read as caspase activation | MEF A1-2A-BIM cells, Caspase-Glo 3/7 luminescence, 3 h; percent of clofoctol response, vehicle zero | caspase activation, % (concentration not given with the values) | 330,000 compounds, 0.066% hits | AID 2462;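 active = over half of replicate activation scores above 10%, or exactly half above 10 with the replicate mean above 10; inconclusive = replicate mean below 10 yet half the replicates above 10; inactive = over half of replicates below 10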
CSC inhib: blocks cancer stem cells; cancer stem cell-like cells viability, luminescence; inhibition, % at 7.5 µM; 300,000 compounds, 1.1% hits; AID 2717; in the data active = inhibition above about 75%; inconclusive = no clear call, values can overlap the other calls; tested in HMLE shEcad cells
Mdm2-MdmX inh: inhibitors of human Mdm2/MdmX interaction; AID 485346; inhibition, % at 8 µM; 330,000 compounds, 3% hits; SaOS-2 split-luciferase Mdm2/MdmX complementation, luminescence;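 active = inhibition of at least 50% at 8 µM in the primary screen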
Active calls of the source: *. A selection: hits, their analogues and other compounds. The true share with any hit is near 4.1%.

What do the screens show for `O=C(NCCCN1CCOCC1)c1ccc(Sc2ccc(Br)cc2)c([N+](=O)[O-])c1`?
Beta cell apopt: 8; aSyn 5UTR inh: 40; A1 inh: 0; CSC inhib: 76*; Mdm2-MdmX inh: -13

How did Cc1ccc(C(=O)COC(=O)C2CC3CCCC(C2)C3=O)cc1[N+](=O)[O-] (stereo not drawn) do in these assays?
Beta cell apopt: -2; aSyn 5UTR inh: 7; A1 inh: 0; CSC inhib: -12; Mdm2-MdmX inh: 6

Results for Cc1[nH]n(-c2ccccc2)c(=O)c1/C=N/NC(=O)c1cccc(F)c1 ?
Beta cell apopt: 92*; aSyn 5UTR inh: 58; A1 inh: -1; CSC inhib: 49; Mdm2-MdmX inh: 41

How did COc1ccc(NS(=O)(=O)c2ccc(N3CCOCC3)c(N)c2)cc1 do in these assays?
Beta cell apopt: 76*; A1 inh: -2; CSC inhib: 26; Mdm2-MdmX inh: -7

Results for CCN1C(=O)C(CC(=O)Nc2ccc(OC)cc2)N(CCCN2CCN(c3ccc(F)cc3)CC2)C1=S (stereo not drawn) ?
Beta cell apopt: 7; aSyn 5UTR inh: 17; A1 inh: 0; CSC inhib: 81*; Mdm2-MdmX inh: 28

Results for C#CCOCCOCCOCCNc1nc(N2CCN(C(=O)CCCCCCCCCCNC(=O)[C@H](CCCCN)n3cc(CCO)nn3)CC2)nc(N2CCN(C(=O)CCCCCCCCCCNC(=O)[C@H](CCCN=C(N)N)n3cc(C[C@@H](C)CC)nn3)CC2)n1 ?
Beta cell apopt: 63; A1 inh: 0; CSC inhib: 135*; Mdm2-MdmX inh: 11

How did O=C(Nc1ccc(F)cc1)c1cccc2c1C(=O)N(CC1CCCO1)C2 (stereo not drawn) do in these assays?
Beta cell apopt: -5; aSyn 5UTR inh: 4; A1 inh: -1; CSC inhib: -10; Mdm2-MdmX inh: -14

Results for CN(C(=O)C1CCC(=O)N(CCCN2CCCC2=O)C1)C(C1CC1)C1CC1 (stereo not drawn) ?
Beta cell apopt: -3; aSyn 5UTR inh: 0; A1 inh: 0; CSC inhib: -7; Mdm2-MdmX inh: -7

Results for COC(=O)C(=O)C/C(=N/Nc1ncnc2ccccc12)c1ccc(Cl)cc1 ?
Beta cell apopt: 2; aSyn 5UTR inh: 4; A1 inh: 2; CSC inhib: 0; Mdm2-MdmX inh: 16

Results for CCOC(=O)c1sc2nc(C)nc(Nc3ccccc3)c2c1C ?
Beta cell apopt: -1; aSyn 5UTR inh: -24; A1 inh: -2; CSC inhib: -7; Mdm2-MdmX inh: 14

How did O=Nc1c(O)n(Cc2ccc(Cl)cc2Cl)c2ccccc12 do in these assays?
Beta cell apopt: 25; aSyn 5UTR inh: 0; A1 inh: 0; CSC inhib: 113*; Mdm2-MdmX inh: 36

What do the screens show for `CC(=O)c1ccc(S(=O)(=O)NCC(=O)Nc2nc3ccccc3[nH]2)cc1`?
Beta cell apopt: -3; A1 inh: 0; CSC inhib: -5; Mdm2-MdmX inh: -18

What do the screens show for `Cc1cc(C(=O)NNC(=O)c2ccc(NC(=O)CC#N)cc2)c(C)o1`?
Beta cell apopt: -2; A1 inh: 2; CSC inhib: -16; Mdm2-MdmX inh: -10

How did O=C(N/N=C/c1ccccc1Cl)c1n[nH]c2c1CCCC2 do in these assays?
Beta cell apopt: 25; aSyn 5UTR inh: 83*; A1 inh: -9; CSC inhib: 33; Mdm2-MdmX inh: 38

Results for O=C(CN(C(=O)c1csnn1)c1cccc(C(F)(F)F)c1)NC1CCCC1 ?
Beta cell apopt: 5; aSyn 5UTR inh: 15; A1 inh: 0; CSC inhib: 0; Mdm2-MdmX inh: 16

How did O=C(/C=C/c1ccnc2ccccc12)c1cccs1 do in these assays?
Beta cell apopt: -5; aSyn 5UTR inh: -80; A1 inh: -5; CSC inhib: 86*; Mdm2-MdmX inh: -31

What do the screens show for `CC1CC(C)CN(C(=O)COC(=O)c2ccc(S(=O)(=O)N(C)c3ccccc3)cc2)C1` (stereo not drawn)?
Beta cell apopt: -2; A1 inh: -1; CSC inhib: -2; Mdm2-MdmX inh: -8

How did O=S(=O)(NCc1ccccc1)NCc1ccc(Cl)cc1Cl do in these assays?
Beta cell apopt: 1; aSyn 5UTR inh: -22; A1 inh: 0; CSC inhib: 8; Mdm2-MdmX inh: 6

What do the screens show for `CNc1nc(SCc2ccccc2Cl)nc2c1CCCC2`?
Beta cell apopt: 5; aSyn 5UTR inh: 23; A1 inh: 1; CSC inhib: 79*; Mdm2-MdmX inh: 26

Results for CC(=O)Nc1ccc(NC(=O)C(=O)NCC(c2ccco2)N2CCc3ccccc32)cc1 (stereo not drawn) ?
aSyn 5UTR inh: 10; A1 inh: 32*; CSC inhib: 43; Mdm2-MdmX inh: 8

How did CCCC(=O)NC(c1ccccc1Cl)c1c(O)ccc2ccccc12 (stereo not drawn) do in these assays?
Beta cell apopt: 2; aSyn 5UTR inh: 6; A1 inh: 0; CSC inhib: 9; Mdm2-MdmX inh: 31

How did CCCCN(CC)CCNC(=O)c1cc2c(=O)n(C)c3ccccc3c2s1 do in these assays?
Beta cell apopt: 12; aSyn 5UTR inh: -67; A1 inh: 0; CSC inhib: 18; Mdm2-MdmX inh: 37

Results for O=C(NCCOCCOCCNC(=O)c1cccnc1)c1cccnc1 ?
Beta cell apopt: 120*; aSyn 5UTR inh: -19; A1 inh: 1; CSC inhib: -1; Mdm2-MdmX inh: 0

Results for COC(=O)Cc1nnc(SCC(=O)Nc2ccccc2)c2ccccc12 ?
Beta cell apopt: -13; aSyn 5UTR inh: -10; A1 inh: 0; CSC inhib: -17; Mdm2-MdmX inh: 32

How did Cc1ccc(NC2=C(N3CCCCC3)C(=O)c3ccccc3C2=O)cc1 do in these assays?
Beta cell apopt: 76*; aSyn 5UTR inh: -45; A1 inh: 0; CSC inhib: -1; Mdm2-MdmX inh: 35

Results for COc1ccc(-n2c(Cc3cccn3C)nnc2SCC(=O)Nc2cccc(Cl)c2)cc1 ?
Beta cell apopt: -11; aSyn 5UTR inh: 19; A1 inh: 1; CSC inhib: 117*; Mdm2-MdmX inh: 33

What do the screens show for `O=C(N/N=C/c1cc(Br)ccc1O)C(=O)Nc1ccccc1OC(F)(F)C(F)F`?
Beta cell apopt: 83*; aSyn 5UTR inh: 82*; A1 inh: 2; CSC inhib: 96*

What do the screens show for `Cc1ccc(OCCCC(=O)Nc2nc3ccccc3[nH]2)cc1`?
Beta cell apopt: 4; aSyn 5UTR inh: -55; A1 inh: 1; Mdm2-MdmX inh: -1

Results for COc1cc(C(=O)OC(C)c2ccc(F)cc2)ccc1OCC(=O)N1CCOCC1 (stereo not drawn) ?
Beta cell apopt: -8; A1 inh: -1; CSC inhib: -9; Mdm2-MdmX inh: -17

Results for CNC(=O)c1c(NC(=O)c2ccc(S(=O)(=O)N3CCCc4ccccc43)cc2)sc2c1CCN(C)C2 ?
Beta cell apopt: 1; aSyn 5UTR inh: 42; A1 inh: 0; CSC inhib: 76*; Mdm2-MdmX inh: 27

Results for Cc1ccc(C(=O)c2cc([N+](=O)[O-])ccc2N2CCOCC2)cc1 ?
aSyn 5UTR inh: 92*

Results for CCc1noc(C)c1C(=O)NNC(=O)c1ccc(N(CC)CC)cc1 ?
Beta cell apopt: 3; A1 inh: 1; CSC inhib: -14; Mdm2-MdmX inh: 16
